Measured values from PubChem BioAssay (Tox21).
“And” between values parts separate entries of the source, which are not always exact repeats. Identical values can stand only once. Results filed as inconclusive are left out. Entries that show only a call come without a potency. Some structures have more than one record in an assay (separate samples or runs), and their calls can disagree. The source made the active and inactive calls. Unless noted, calls follow the shape of the dose curve; as a rule, active = well fitted curve in the direction sought with a large enough effect in the repeat runs; inconclusive = weak or mixed curves; inactive = no such curve, though single readings can be large; an effect the other way counts as inactive or inconclusive.

Legend:
[1] = qHTS assay to identify small molecule antagonists of the retinoid acid receptor (RAR) signaling pathway - cell viability counter screen (AID 1159551); also: nearly all actives have a fitted effect of over 35% in size; also: potency is read from the fitted curve at half-maximal effect
Procedure, shortened: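 Viability of C3RL4 cells is quantified from ATP by luminescence after 6 h treatment at 37 C with compounds and 1 uM retinol.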

[2] = qHTS assay to identify small molecule antagonists of the retinoic acid receptor (RAR) signaling pathway (AID 1159552; also: nearly all actives have a fitted effect of over 50% in size; also: potency is read from the fitted curve at half-maximal effect)
Procedure, shortened: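 Using a RARE-driven luciferase construct in C3RL4 cells, retinol at 1 uM final provided the agonist stimulus while compounds were co-applied. After 6 hours at 37 C, luminescence was recorded to flag inhibitors of retinol signaling.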

[3] = qHTS assay to identify small molecule agonists of the retinoic acid receptor (RAR) signaling pathway (AID 1159553); also: potency is read from the fitted curve at half-maximal effect
Procedure, shortened: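 Compounds dissolved in DMSO were pinned onto C3RL4 cells seeded the previous day, and plates were held 6 hr at 37 C. RARE-driven luciferase output was then read by luminescence.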

[4] = qHTS assay to identify small molecule antagonists of the estrogen related receptor (ERR) signaling pathway from Tox21 library - cell viability counter screen (AID 1224834); also: nearly all actives have a fitted effect of over 30% in size; also: potency is read from the fitted curve at half-maximal effect
Procedure, shortened: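 In this quantitative HTS format, ERR cells receive compounds in DMSO and are incubated for 17.5 h at 37 C. Live-cell protease activity is then detected with CellTiter-Fluor.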

[5] = target: Luciferin 4-monooxygenase (Photinus pyralis) (UniProt P08659); assay: qHTS assay to identify small molecule inhibitors of firefly luciferase (AID 1224835); also: nearly all actives have a fitted effect of over 25% in size; also: potency is read from the fitted curve at half-maximal effect
Sequence of Luciferin 4-monooxygenase (Photinus pyralis) (P08659 whole entry, looked up): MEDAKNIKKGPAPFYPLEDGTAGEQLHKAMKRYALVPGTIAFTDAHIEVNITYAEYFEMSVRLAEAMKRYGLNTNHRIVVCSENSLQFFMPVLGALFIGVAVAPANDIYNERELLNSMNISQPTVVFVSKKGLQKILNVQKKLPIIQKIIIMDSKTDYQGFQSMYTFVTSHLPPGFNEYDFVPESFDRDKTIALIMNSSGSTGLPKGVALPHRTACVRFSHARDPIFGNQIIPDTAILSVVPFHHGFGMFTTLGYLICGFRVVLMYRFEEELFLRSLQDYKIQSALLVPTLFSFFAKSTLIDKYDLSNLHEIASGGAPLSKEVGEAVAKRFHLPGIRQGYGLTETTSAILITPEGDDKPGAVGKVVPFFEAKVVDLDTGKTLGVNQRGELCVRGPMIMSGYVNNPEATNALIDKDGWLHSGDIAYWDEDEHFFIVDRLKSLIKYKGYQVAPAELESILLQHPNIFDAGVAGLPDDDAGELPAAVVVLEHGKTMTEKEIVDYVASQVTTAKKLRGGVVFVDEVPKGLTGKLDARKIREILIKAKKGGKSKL
Procedure, shortened: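 Inhibition of purified Photinus luciferase is measured by luminescence. Substrate levels (D-luciferin, ATP) sit at their KM values. Each compound is tested in a concentration series.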

[6] = qHTS assay to identify small molecule antagonists of the constitutive androstane receptor (CAR) signaling pathway - cell viability counter screen (AID 1224837); also: nearly all actives have a fitted effect of over 45% in size; also: potency is read from the fitted curve at half-maximal effect
Procedure, shortened: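 In quantitative HTS format, compounds at 15 concentrations were applied to HepG2 cells double-transfected with hCAR and CYP2B6-2.2kb under 50 nM CITCO stimulation; live-cell protease activity was read after 23 hr via CellTiter-Fluor.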

[7] = target: Nuclear receptor subfamily 1 group I member 3 (Homo sapiens) (UniProt Q14994); assay: qHTS assay to identify small molecule antagonists of the constitutive androstane receptor (CAR) signaling pathway (AID 1224838); also: nearly all actives have a fitted effect of over 40% in size; also: potency is read from the fitted curve at half-maximal effect
Sequence of Nuclear receptor subfamily 1 group I member 3 (Homo sapiens) (Q14994 whole entry, looked up): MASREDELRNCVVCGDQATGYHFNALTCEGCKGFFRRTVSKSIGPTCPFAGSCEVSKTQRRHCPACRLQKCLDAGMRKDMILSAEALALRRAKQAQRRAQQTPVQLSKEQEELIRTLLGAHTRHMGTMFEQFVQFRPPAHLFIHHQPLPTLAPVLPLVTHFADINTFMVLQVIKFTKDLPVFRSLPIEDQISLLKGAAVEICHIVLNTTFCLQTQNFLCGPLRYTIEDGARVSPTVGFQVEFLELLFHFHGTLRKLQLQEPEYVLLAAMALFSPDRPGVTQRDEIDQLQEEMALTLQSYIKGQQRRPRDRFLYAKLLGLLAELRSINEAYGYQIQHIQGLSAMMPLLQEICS
Procedure, shortened: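 CITCO-stimulated (50 nM final) HepG2 cells stably transfected with hCAR and CYP2B6-2.2kb luciferase were exposed to compounds at 15 concentrations for 24 h at 37 C/5% CO2. A luciferase reagent was added and luminescence recorded after 30 min.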

[8] = target: Nuclear receptor subfamily 1 group I member 3 (Homo sapiens) (UniProt Q14994); assay: qHTS assay to identify small molecule agonists of the constitutive androstane receptor (CAR) signaling pathway (AID 1224839); also: nearly all actives have a fitted effect of over 15% in size; also: potency is read from the fitted curve at half-maximal effect
Procedure, shortened: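 Using human hepatoma HepG2 cells engineered with hCAR and a CYP2B6-2.2kb reporter, 15-concentration compound series were incubated 24 h alongside PK11195 at 0.75 uM final, with luminescence quantified afterwards.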

[9] = qHTS assay to identify small molecule antagonists of the estrogen related receptor signaling pathway with the pleiotropic PPARgamma coactivator (PGC) from Tox21 10K library - cell viability counter screen (AID 1224840; active = well fitted cell-killing curve with a large enough effect in the repeat runs, not every such curve was filed as active; also: nearly all actives have a fitted effect of over 40% in size; also: potency is read from the fitted curve at half-maximal effect)
Procedure, shortened: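 Viability counter screen, PGC/ERR cells: 17.5 h compound exposure at 37 C, CellTiter-Fluor fluorescence endpoint.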

[10] = qHTS assay to identify small molecule antagonists of the estrogen related receptor signaling pathway with the pleiotropic PPARgamma coactivator (PGC) from Tox21 10K library (AID 1224841; call rule not given here; also: actives are mostly falling curves and most rising ones were filed inactive; nearly all actives have a fitted effect of over 50% in size; also: potency is read from the fitted curve at half-maximal effect)
Procedure, shortened: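 In the PGC/ERR line, DMSO solutions of test chemicals are pin-delivered to 2,000 cells/well six hours after dispensing. Following eighteen hours' incubation, One-Glo reagent is added and luminescence recorded.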

[11] = qHTS assay to identify small molecule agonists of the estrogen related receptor signaling pathway with the pleiotropic PPARgamma coactivator (PGC) from Tox21 10K library (AID 1224842); also: nearly all actives have a fitted effect of over 15% in size
Procedure, shortened: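 Luminescence from One-Glo (30 min, room temperature) measured after PGC/ERR cells had 18 h at 37 C with pinned compound (23 nL in DMSO). Cells had been seeded at 2,000 per well and pre-incubated 6 h.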

[12] = target: Thyrotropin receptor (Homo sapiens) (UniProt P16473); assay: qHTS assay to identify small molecule agonists of the thyroid stimulating hormone receptor (TSHR) signaling pathway (AID 1224843; calls by dose curve; also: nearly all actives have a fitted effect of over 45% in size)
Sequence of Thyrotropin receptor (Homo sapiens) (P16473 whole entry, looked up): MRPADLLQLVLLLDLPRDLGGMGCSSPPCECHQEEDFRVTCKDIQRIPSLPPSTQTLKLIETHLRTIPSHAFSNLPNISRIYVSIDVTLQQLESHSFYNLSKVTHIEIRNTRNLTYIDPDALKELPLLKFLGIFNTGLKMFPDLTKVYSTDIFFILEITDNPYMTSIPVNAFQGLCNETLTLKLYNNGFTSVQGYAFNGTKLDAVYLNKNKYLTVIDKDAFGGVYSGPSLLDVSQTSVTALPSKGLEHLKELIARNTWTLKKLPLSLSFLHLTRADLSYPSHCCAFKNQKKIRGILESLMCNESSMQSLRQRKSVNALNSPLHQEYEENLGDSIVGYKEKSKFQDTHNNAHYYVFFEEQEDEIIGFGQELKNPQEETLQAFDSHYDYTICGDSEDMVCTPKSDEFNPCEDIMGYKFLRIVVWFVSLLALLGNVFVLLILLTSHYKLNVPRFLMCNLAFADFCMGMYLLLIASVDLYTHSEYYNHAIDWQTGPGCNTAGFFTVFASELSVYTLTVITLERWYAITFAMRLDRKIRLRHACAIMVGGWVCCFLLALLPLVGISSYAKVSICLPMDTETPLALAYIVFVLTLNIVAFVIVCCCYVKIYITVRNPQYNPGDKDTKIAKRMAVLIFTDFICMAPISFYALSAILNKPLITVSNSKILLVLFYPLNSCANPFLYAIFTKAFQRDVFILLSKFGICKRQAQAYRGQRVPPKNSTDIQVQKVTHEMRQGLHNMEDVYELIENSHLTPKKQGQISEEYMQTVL
Procedure, shortened: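 Agonist activity read as cAMP rise via d2/cryptate HTRF competition, 1 h room-temperature detection, in HEK293 cells expressing TSHR. Fifteen-point titrations, each run in triplicate, with a 30 min room-temperature incubation beforehand.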

[13] = qHTS assay to identify small molecule agonists of the constitutive androstane receptor (CAR) signaling pathway - cell viability counter screen (AID 1224836); also: nearly all actives have a fitted effect of over 45% in size; also: potency is read from the fitted curve at half-maximal effect
Procedure, shortened: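 Multiplexed viability check: HepG2-CYP2B6-hCAR cells, 15-point compound dosing, 0.75 uM PK11195 final, 23 h at 37 C, CellTiter-Fluor fluorescence.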

[14] = qHTS assay to identify small molecule antagonists of the estrogen related receptor (ERR) signaling pathway - cell viability counter screen (AID 1224818); also: series mostly up to about 46 µM
Procedure, shortened: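 Cytotoxicity check run alongside the ERR antagonist screen: cells exposed to test compounds 17.5 h at 37 C, viability taken as CellTiter-Fluor fluorescence intensity.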

Row | SMILES | Potency [1] | Potency [2] | Potency [3] | Potency [4] | Potency [5] | Potency [6] | Potency [7] | Potency [8] | Potency [9] | Potency [10] | Potency [11] | Potency [12] | Potency [13] | Potency [14]
1 | OCC(CO)N[C@H]1C[C@](O)(CO)[C@@H](O)[C@H](O)[C@H]1O | inactive | inactive | inactive | inactive | inactive | inactive | inactive | inactive | inactive | inactive | inactive | inactive | – | –
2 | O=c1n(CC2CO2)c(=O)n(CC2CO2)c(=O)n1CC1CO1 (stereo not drawn) | inactive | inactive | inactive | 60.8 µM (active) | inactive | 60.8 µM (active) and 54.5 µM (active) | 76.5 µM (active) and 61.1 µM (active) | – | – | – | – | inactive | – | –
3 | OCCN1CCNCC1 | inactive | – | – | inactive | inactive | inactive | inactive | inactive | inactive | inactive | inactive | inactive | inactive | –
4 | COc1ccc(CCN(C)CCCC(C#N)(c2ccc(OC)c(OC)c2)C(C)C)cc1OC (stereo not drawn) | inactive | – | – | 54.4 µM (active) | – | – | – | – | inactive | – | – | – | 48.5 µM (active) | inactive
5 | CC1COC(=O)O1 (stereo not drawn) | inactive | – | – | inactive | inactive | inactive | inactive | inactive | inactive | inactive | inactive | – | inactive | –
6 | Nc1ccc(O)cc1 | inactive | inactive | 20.1 µM (active) | 31.8 µM (active) and inactive | 65.7 µM (active) and inactive | – | – | – | 35.7 µM (active) and inactive | 45 µM (active) and inactive | inactive | inactive | – | –
7 | CCCCCCCCCCCCc1ccccc1O | 61.1 µM (active) | 47.9 µM (active) and 54.5 µM (active) | – | 43.3 µM (active) | inactive | – | 30.6 µM (active) | 4.79 µM (active) and 4.33 µM (active) | inactive and 48.6 µM (active) | – | – | – | – | –
8 | Cc1ccc(S(=O)(=O)Oc2ccc(N=Nc3ccc(-c4ccc(N=Nc5c(O)ccc6cc(S(=O)(=O)O)cc(S(=O)(=O)O)c56)c(C)c4)cc3C)cc2)cc1 | 24.4 µM (active) and 20 µM (active) | inactive | inactive | 19.4 µM (active) and 17.8 µM (active) | 63.5 µM (active) and 23.2 µM (active) | 27.4 µM (active) and 31.6 µM (active) | inactive | – | 19.4 µM (active) and 20 µM (active) | 17.3 µM (active) | inactive | – | 27.4 µM (active) and 20 µM (active) | –
